Broadly, the AC50 is the midpoint of the concentration-response curve, whichever way the signal moves.

From PubChem BioAssay (EPA / NIEHS) come the findings set out here.

Assay [1] deals with Estrogen receptor beta (Homo sapiens) (UniProt Q92731). In words: OT_ER_ERbERb_1440: Odyssey Thera (OT) 24-hour HEK293T Protein-Complementation Assay for Estrogen Receptor-beta/-beta Homodimer (AID 2283380).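 Note: fluorescence gain from ER beta LBD homodimer complementation read by laser scanning cytometry; scored as signal increase over DMSO baseline for both agonists and antagonists.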 The method, boiled down: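 HEK293T cells stably expressing human ER-beta LBD (aa 310-547) PCA homodimer pair, dosed 24 h; formaldehyde-fixed, Draq5-stained. Readout: increase in nuclear (agonist) or nuclear plus cytoplasmic (antagonist) fluorescence intensity versus DMSO, gain-of-signal fitting.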

For assay [2], the target named is Estrogen receptor (Homo sapiens) (UniProt P03372). The assay is described as follows: OT_ERa_GFPERaERE_0480: Odyssey Thera (OT) 8-hour HeLa Transcription Induction Assay for Estrogen Receptor (AID 2283381; active = hit-call score of the fitted dose curve at least 0.9, where 1 is the maximum; inactive = score below 0.9). The method, boiled down: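 HeLa cells expressing GFP reporter under estrogen response element, imaged 8 h after dosing. GFP induction quantified by high-content fluorescence microscopy image analysis; gain of signal fitted versus DMSO.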

The target is the same in assay [3]. In words: OT_ERa_GFPERaERE_0120: Odyssey Thera (OT) 2-hour HeLa Transcription Induction Assay for Estrogen Receptor (AID 2283382). In short, it runs like this:
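HeLa cells were dosed for 2 h, then GFP reporter induction was quantified by fluorescence microscopy with high-content image analysis. Gain of signal fitted against DMSO baseline.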

For assay [4], the target named is Retinoic acid receptor RXR-alpha (Homo sapiens) (UniProt P19793). The assay is described as follows: OT_NURR1_NURR1RXRa_0480: Odyssey Thera (OT) 8-hour HEK293T Protein Complementation Assay for Nurr1/retinoid X receptor (RXR) (AID 2283385). The method, boiled down:
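HEK293T cells expressing Nurr1 and RXRα fused to reporter fragments (protein-fragment complementation); fluorescence measured 8 h after dosing. Gain of signal fitted relative to DMSO.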

The target is the same in assay [5]. The assay is described as follows: OT_NURR1_NURR1RXRa_1440: Odyssey Thera (OT) 24-hour HEK293T Protein Complementation Assay for Nurr1/retinoid X receptor (RXR) (AID 2283386). In short, it runs like this:
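HEK293T protein-fragment complementation of Nurr1 and RXRα fused to reporter fragments; compounds 24 h. Fluorescence gain from reconstituted reporter fitted versus DMSO.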

The target in assay [6] is Peroxisome proliferator-activated receptor gamma (Homo sapiens) (UniProt P37231). The assay is described as follows: OT_PPARg_PPARgSRC1_0480: Odyssey Thera (OT) 8-hour Protein-Complementation Assay for Peroxisome Proliferator-activated Receptor Gamma / SRC-1 Co-activator (AID 2283387).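 Note: nuclear to cytoplasmic split Venus YFP fluorescence ratio reporting PPARg SRC-1 interaction.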 The method, boiled down: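 Protein-fragment complementation in HEK293T: Venus YFP halves (residues 1-158, 159-239, mutated to IFP1/IFP2) fused to PPARg/SRC-1. 8 h exposure; N/C ratio at 488 nm; DMSO negative control.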

For assay [7] the target is unchanged. The assay is described as follows: OT_PPARg_PPARgSRC1_1440: Odyssey Thera (OT) 24-hour Protein-Complementation Assay for Peroxisome Proliferator-activated Receptor Gamma/ SRC-1 Co-activator (AID 2283388).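 Note: nuclear to cytoplasmic ratio of reconstituted Venus YFP fluorescence in fixed imaged cells.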 The method, boiled down:
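Protein-fragment complementation between PPARg and coactivator SRC-1 was measured by fluorescence imaging in transiently transfected HEK293T cells after 24 h treatment. Signal was quantified as N/C ratio in the 488 nm channel, with DMSO as negative control.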

Read-out in assay [8]: Tumor necrosis factor receptor superfamily member 6 (Homo sapiens) (UniProt P25445)
The assay is described as follows: LTEA_HepaRG_FAS: Life Technologies and Expression Analysis (LTEA) Assay for Fas cell surface death receptor (FAS) using HepaRG (AID 2283447; active = hit-call score of the fitted dose curve at least 0.9, where 1 is the maximum; inactive = score below 0.9). Conditions: mRNA level, 48 h; actives raise or lower the signal. The method, boiled down: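 Differentiated human HepaRG cells, pre-cultured 48 h, were exposed in duplicate for 48 h to 8-point half-log concentrations (top 100 uM, 0.5% DMSO) in serum-free induction medium; FAS mRNA measured by qRT-PCR, normalized to ACTB/GAPDH/POLR2A, bidirectional fit versus DMSO.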

Read-out in assay [9]: Fatty acid synthase (Homo sapiens) (UniProt P49327)
In words: LTEA_HepaRG_FASN: Life Technologies and Expression Analysis (LTEA) Assay for Fatty Acid Synthase (FASN) using HepaRG (AID 2283448; active = hit-call score of the fitted dose curve at least 0.9, where 1 is the maximum; inactive = score below 0.9). Particulars: mRNA level, 48 h; actives raise or lower the signal. The method, boiled down: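 Differentiated HepaRG cells in serum-free induction medium exposed 48 h in duplicate to eight half-log concentrations, top 100 uM, 0.5% DMSO. FASN mRNA by qRT-PCR normalised to ACTB, GAPDH, POLR2A; bidirectional fit versus DMSO.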

Assay [10] in a line: CEETOX_H295R_OHPROG: CeeTox H295R High-throughput Steroidogenesis Assay for OH-Progesterone (OHPROG) (AID 2283435; active = hit-call score of the fitted dose curve at least 0.9, where 1 is the maximum; inactive = score below 0.9). Particulars: actives raise or lower the signal. The method, boiled down:
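H295R adrenal cells prestimulated 48 h with 10 uM forskolin, then exposed 48 h to chemical (0.1% DMSO final). 17alpha-hydroxyprogesterone in medium quantified by HPLC-MS/MS; bidirectional fit versus DMSO, with MTT viability measured in the same wells.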

A short description of assay [11]: CEETOX_H295R_ESTRADIOL: CeeTox H295R High-throughput Steroidogenesis Assay for Estradiol (AID 2283440; active = hit-call score of the fitted dose curve at least 0.9, where 1 is the maximum; inactive = score below 0.9;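 note: estradiol secreted into medium quantified by LC-MS/MS after dansyl derivatisation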). Particulars: actives raise or lower the signal. The method, boiled down: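 Estradiol secreted into the medium was measured by tandem mass spectrometry after liquid-liquid extraction and dansylation. Human H295R cells had been forskolin-primed (10 uM, 48 h) before a 48 h chemical exposure with 0.1% DMSO.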

Assay [12] is described as follows: CEETOX_H295R_ESTRONE: CeeTox H295R High-throughput Steroidogenesis Assay for Estrone (AID 2283441; active = hit-call score of the fitted dose curve at least 0.9, where 1 is the maximum; inactive = score below 0.9;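 note: estrone secreted into medium measured by LC-MS/MS after dansyl derivatization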). Conditions: actives raise or lower the signal. In short, it runs like this: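 H295R cells prestimulated 48 h with 10 uM forskolin, then exposed 48 h to chemicals in 0.1% DMSO final; estrone in medium extracted with MTBE, dansyl-derivatized, quantified by HPLC-MS/MS; bidirectional fitting versus DMSO, viability by MTT.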

The nature of assay [13]: CEETOX_H295R_11DCORT: CeeTox H295R High-throughput Steroidogenesis Assay for 11-Deoxycortisol (11DCORT) (AID 2283432; active = hit-call score of the fitted dose curve at least 0.9, where 1 is the maximum; inactive = score below 0.9). Particulars: actives raise or lower the signal. The method, boiled down: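 Adrenal carcinoma line H295R, run per OECD 456 with minor changes, was forskolin-stimulated (10 uM, 48 h) before a 48 h chemical exposure at 0.1% DMSO. Secreted 11-deoxycortisol was quantified by HPLC-MS/MS.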

A short description of assay [14]: CEETOX_H295R_OHPREG: CeeTox H295R High-throughput Steroidogenesis Assay for OH-Pregnenolone (OHPREG) (AID 2283434; active = hit-call score of the fitted dose curve at least 0.9, where 1 is the maximum; inactive = score below 0.9). Particulars: actives raise or lower the signal. The method, boiled down: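 Human adrenal H295R cells were prestimulated 48 h with 10 uM forskolin, then exposed 48 h to chemical in 0.1% DMSO. Medium 17alpha-hydroxypregnenolone was quantified by HPLC-MS/MS after MTBE extraction; bidirectional fitting versus DMSO baseline.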

The nature of assay [15]: CEETOX_H295R_CORTISOL: CeeTox H295R High-throughput Steroidogenesis Assay for Cortisol (AID 2283438; active = hit-call score of the fitted dose curve at least 0.9, where 1 is the maximum; inactive = score below 0.9;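 note: cortisol secreted into medium quantified by LC-MS/MS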). Conditions: actives raise or lower the signal. The method, boiled down: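 Forskolin-primed H295R cells (10 uM, 48 h) treated 48 h with test chemical in 0.1% DMSO. Cortisol in medium quantified by MTBE extraction and HPLC-MS/MS; bidirectional fit vs DMSO, MTT viability in same wells.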

The nature of assay [16]: CEETOX_H295R_DOC: CeeTox H295R High-throughput Steroidogenesis Assay for DOC (AID 2283439; active = hit-call score of the fitted dose curve at least 0.9, where 1 is the maximum; inactive = score below 0.9). Particulars: actives raise or lower the signal. In short, it runs like this:
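H295R cells prestimulated 48 h with 10 uM forskolin, then exposed 48 h to test chemical (0.1% DMSO final). Medium 11-deoxycorticosterone measured by HPLC-MS/MS after MTBE extraction; bidirectional fit vs DMSO, viability checked by MTT in same wells.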

A short description of assay [17]: CEETOX_H295R_PROG: CeeTox H295R High-throughput Steroidogenesis Assay for Progesterone (PROG) (AID 2283442; active = hit-call score of the fitted dose curve at least 0.9, where 1 is the maximum; inactive = score below 0.9;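 for AC50: human H295R adrenal cells primed with 10 µM forskolin before dosing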). Particulars: actives raise or lower the signal. The method, boiled down:
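Steps: seed H295R cells and let them adhere overnight; prime 48 h with 10 uM forskolin; dose with compound in DMSO at 0.1% final for 48 h; extract medium steroids with MTBE; measure progesterone by LC-MS/MS. MTT viability was run in the same wells.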

“And” between values parts separate entries of the source, which are not always exact repeats. Equal values may be shown once. Records with an inconclusive call do not appear. Some compounds were tested as several samples or in several runs, with calls that do not always agree. The source made the active and inactive calls. Rule for the calls, unless noted: active = hit-call score of the fitted dose curve at least 0.9, where 1 is the maximum; inconclusive = response in the unintended direction; inactive = score below 0.9.

Sequence of Estrogen receptor beta (Homo sapiens) (Q92731 whole entry, looked up, the tested form may be a part): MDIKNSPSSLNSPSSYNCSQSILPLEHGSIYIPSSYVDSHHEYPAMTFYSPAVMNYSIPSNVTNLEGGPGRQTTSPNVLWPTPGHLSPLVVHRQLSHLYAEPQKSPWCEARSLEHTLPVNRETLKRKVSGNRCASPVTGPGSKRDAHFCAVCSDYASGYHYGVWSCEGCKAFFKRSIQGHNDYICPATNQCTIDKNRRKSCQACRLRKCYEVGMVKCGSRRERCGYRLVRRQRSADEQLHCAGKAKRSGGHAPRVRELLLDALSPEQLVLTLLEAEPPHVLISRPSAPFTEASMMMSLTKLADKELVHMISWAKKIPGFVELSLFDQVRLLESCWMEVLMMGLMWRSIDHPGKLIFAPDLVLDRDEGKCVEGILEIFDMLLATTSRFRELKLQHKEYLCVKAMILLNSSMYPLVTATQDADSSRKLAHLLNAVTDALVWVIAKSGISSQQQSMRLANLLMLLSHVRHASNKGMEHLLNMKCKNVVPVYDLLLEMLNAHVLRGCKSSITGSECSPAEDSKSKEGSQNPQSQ
Sequence of Fatty acid synthase (Homo sapiens) (P49327 whole entry, looked up): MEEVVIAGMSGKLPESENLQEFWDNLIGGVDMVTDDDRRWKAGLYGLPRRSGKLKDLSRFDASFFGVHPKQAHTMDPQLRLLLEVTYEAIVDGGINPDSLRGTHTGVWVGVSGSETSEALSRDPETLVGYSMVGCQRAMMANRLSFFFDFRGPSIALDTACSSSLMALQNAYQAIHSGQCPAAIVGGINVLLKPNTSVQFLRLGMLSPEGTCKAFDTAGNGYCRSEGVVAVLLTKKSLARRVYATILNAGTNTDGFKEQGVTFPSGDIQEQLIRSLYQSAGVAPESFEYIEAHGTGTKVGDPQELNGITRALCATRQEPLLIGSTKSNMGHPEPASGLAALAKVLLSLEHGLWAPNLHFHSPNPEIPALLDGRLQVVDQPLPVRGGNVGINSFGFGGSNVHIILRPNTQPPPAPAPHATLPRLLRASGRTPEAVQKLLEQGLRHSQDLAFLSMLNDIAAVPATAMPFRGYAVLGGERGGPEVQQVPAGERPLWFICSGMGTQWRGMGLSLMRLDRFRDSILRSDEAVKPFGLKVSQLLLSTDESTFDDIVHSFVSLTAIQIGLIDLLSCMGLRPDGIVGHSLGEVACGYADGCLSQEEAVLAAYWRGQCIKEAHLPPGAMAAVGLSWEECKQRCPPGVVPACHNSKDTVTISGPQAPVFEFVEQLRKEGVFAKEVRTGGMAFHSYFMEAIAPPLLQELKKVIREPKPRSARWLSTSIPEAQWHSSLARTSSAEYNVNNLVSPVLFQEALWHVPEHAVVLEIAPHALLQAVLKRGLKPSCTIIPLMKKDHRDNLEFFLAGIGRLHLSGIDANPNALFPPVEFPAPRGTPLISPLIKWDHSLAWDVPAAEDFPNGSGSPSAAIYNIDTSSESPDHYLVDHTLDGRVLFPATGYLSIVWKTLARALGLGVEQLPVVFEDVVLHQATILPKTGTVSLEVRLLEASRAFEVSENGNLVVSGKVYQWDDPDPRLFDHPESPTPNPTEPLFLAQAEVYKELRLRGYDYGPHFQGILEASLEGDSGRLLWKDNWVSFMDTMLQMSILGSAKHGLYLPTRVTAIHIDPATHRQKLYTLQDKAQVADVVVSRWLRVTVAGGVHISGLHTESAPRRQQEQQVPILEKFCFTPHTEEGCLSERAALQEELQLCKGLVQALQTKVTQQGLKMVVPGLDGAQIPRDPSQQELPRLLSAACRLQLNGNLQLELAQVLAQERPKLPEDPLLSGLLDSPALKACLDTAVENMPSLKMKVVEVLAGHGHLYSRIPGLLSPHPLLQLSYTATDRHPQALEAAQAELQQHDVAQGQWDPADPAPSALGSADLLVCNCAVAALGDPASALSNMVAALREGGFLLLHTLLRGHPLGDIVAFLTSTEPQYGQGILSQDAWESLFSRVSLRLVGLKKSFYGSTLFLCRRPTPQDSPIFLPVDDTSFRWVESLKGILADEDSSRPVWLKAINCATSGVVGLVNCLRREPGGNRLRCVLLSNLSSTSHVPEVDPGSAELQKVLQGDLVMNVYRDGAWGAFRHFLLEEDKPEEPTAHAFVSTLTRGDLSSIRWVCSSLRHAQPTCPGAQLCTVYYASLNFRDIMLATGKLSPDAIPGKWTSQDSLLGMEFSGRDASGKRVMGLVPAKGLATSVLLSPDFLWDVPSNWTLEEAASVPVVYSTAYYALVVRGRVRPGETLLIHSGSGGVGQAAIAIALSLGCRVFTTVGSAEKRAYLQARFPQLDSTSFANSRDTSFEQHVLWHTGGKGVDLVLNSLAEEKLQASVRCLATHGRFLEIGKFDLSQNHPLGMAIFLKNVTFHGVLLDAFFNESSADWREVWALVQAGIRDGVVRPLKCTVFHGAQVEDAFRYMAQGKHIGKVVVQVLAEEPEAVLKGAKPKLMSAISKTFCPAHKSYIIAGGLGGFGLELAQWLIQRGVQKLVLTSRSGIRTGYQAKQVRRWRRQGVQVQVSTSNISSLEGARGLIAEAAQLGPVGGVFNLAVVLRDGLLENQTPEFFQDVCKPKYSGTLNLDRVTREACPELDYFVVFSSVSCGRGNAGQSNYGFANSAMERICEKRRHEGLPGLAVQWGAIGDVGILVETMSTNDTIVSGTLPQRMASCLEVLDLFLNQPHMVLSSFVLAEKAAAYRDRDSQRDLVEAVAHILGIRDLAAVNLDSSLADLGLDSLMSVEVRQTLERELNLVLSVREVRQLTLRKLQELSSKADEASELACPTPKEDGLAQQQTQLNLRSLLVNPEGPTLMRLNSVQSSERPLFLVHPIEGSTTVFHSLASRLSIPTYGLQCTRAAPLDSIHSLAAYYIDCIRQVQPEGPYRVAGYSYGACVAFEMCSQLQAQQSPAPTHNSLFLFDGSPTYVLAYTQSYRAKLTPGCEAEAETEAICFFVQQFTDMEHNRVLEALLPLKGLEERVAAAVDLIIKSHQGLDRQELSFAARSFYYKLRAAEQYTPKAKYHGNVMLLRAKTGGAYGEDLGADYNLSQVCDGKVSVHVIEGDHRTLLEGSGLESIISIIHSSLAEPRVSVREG
Sequence of Estrogen receptor (Homo sapiens) (P03372 whole entry, looked up): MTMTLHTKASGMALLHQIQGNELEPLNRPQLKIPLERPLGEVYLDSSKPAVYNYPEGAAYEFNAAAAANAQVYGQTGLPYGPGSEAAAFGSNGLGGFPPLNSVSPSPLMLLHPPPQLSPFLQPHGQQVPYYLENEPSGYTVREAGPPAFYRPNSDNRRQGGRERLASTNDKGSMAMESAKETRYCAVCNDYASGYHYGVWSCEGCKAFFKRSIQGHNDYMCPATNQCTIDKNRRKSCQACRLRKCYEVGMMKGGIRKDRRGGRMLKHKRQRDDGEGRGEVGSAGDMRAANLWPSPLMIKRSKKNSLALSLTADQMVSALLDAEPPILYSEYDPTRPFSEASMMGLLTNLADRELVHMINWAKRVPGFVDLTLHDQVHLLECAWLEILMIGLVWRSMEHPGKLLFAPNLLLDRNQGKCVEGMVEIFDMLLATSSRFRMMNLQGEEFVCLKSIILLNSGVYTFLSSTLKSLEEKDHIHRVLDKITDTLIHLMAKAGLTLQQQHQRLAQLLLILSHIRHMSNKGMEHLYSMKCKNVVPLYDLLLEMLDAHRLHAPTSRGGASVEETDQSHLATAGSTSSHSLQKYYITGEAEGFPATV
Sequence of Peroxisome proliferator-activated receptor gamma (Homo sapiens) (P37231 whole entry, looked up, the tested form may be a part): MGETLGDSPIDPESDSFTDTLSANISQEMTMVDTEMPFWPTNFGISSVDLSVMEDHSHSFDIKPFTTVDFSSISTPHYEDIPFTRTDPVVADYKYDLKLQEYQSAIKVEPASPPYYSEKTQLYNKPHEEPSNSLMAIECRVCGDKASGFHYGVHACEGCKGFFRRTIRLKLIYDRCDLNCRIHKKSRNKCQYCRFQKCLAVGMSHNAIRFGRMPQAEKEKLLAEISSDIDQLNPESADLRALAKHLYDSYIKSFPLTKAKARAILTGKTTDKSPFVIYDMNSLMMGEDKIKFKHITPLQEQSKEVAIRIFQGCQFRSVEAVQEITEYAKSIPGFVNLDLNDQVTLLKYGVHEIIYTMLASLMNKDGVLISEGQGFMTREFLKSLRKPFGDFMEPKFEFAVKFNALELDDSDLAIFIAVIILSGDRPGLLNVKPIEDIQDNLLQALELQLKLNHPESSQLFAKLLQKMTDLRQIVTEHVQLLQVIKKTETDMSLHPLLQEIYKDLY
Sequence of Retinoic acid receptor RXR-alpha (Homo sapiens) (P19793 whole entry, looked up, the tested form may be a part): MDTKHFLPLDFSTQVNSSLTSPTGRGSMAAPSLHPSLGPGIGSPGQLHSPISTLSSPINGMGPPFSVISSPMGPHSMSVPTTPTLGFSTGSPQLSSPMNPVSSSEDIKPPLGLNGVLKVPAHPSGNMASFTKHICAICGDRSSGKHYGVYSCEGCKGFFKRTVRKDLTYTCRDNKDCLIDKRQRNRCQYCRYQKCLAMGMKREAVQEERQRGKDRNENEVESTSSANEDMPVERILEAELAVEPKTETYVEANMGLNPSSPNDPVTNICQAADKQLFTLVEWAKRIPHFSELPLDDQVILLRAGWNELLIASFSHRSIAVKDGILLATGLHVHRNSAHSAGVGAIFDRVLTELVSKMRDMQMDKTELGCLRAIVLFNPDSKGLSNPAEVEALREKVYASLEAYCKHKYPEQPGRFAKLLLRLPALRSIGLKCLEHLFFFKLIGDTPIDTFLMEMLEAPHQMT

Consider `CC(C)c1ccc(C(=O)N=C(N)N)cc1S(C)(=O)=O`, for which the outcome in [1], in assay [2], in assay [3], in [4], in [5] and in assay [6] was inactive. The outcome in assay [7] and in [9] was inactive. Besides, in assay [8], the AC50 is 0.669 µM (active).
Regarding `C[C@]12C=CC(=O)C=C1CC[C@@H]1[C@@H]2C(=O)C[C@@]2(C)[C@H]1CC[C@]2(O)C(=O)CO`, the outcome in assay [1], in assay [2], in [3], in assay [5], in [6] and in assay [7] was inactive. Besides, the result in [10], in assay [11], in assay [12], in [8] and in assay [9] was inactive.
In the case of `CCCCCCCCCCCCCO`, the call in assay [1], in [2], in assay [3], in [4], in assay [5] and in assay [6] was inactive. Moreover, the compound was called inactive in assay [7], in assay [8] and in assay [9]. For the same compound, the AC50 in assay [4] was 67.5 µM (active).
For the compound `CCOC(=O)CCC(=O)OCC`, the outcome in [1], in assay [2], in assay [3], in [4], in [5] and in assay [6] was inactive. Further, the call in [7] and in assay [9] was inactive. For the same compound, the AC50 in assay [8] was 85.1 µM (active).
In the case of `Cc1c(C(=O)O)c(O)cc2c1C(=O)c1c(O)c([C@@H]3O[C@H](CO)[C@@H](O)[C@H](O)[C@H]3O)c(O)c(O)c1C2=O`, the outcome in [1], in assay [2], in [3], in [4], in [5] and in assay [6] was inactive. Also, the call in [7], in [13], in assay [14], in assay [10], in assay [15] and in assay [16] was inactive. The outcome in assay [11], in assay [12], in assay [17], in assay [8] and in [9] was inactive. In addition, the AC50 in assay [4] is 50 µM (active).
Regarding `C[Si]1(C)O[Si](C)(C)O[Si](C)(C)O[Si](C)(C)O1`, the call in assay [1], in assay [2], in [3], in assay [4], in assay [5] and in assay [6] was inactive. Moreover, the call in assay [7], in assay [8] and in [9] was inactive.
As for `COC(=O)c1ccc(O)cc1`, the compound was called inactive in [1], in assay [2], in assay [3], in [5], in assay [6] and in assay [7]. Moreover, the compound was called inactive in assay [13], in assay [14], in assay [15], in [16], in assay [11] and in [12]. Also, the call in assay [8] and in assay [9] was inactive. For the same compound, the AC50 is 45 µM (active) in [10] and 50 µM (active) in assay [17].
Take `O=[N+]([O-])C(CO)(CO)CO`: the compound was classed as inactive in assay [1], in assay [2], in assay [3], in assay [4], in [5] and in assay [6]. In addition, the outcome in assay [7], in assay [8] and in assay [9] was inactive.
Regarding `Cc1oc(-c2ccccc2)nc1CCOc1cccc2c1ccn2CCC(=O)O`, the compound was classed as inactive in assay [1], in [2], in assay [3] and in assay [4]. Further, the AC50 in [6] was 2.57 µM (active) and 4.49 µM (active); in assay [7], 3.58 µM (active) and 2.88 µM (active); in assay [8], 87.9 µM (active); in [9], 11.9 µM (active).
For `CC1=C(/C=C/C(C)=C/C=C/C(C)=C/CO)C(C)(C)CCC1`, the compound was classed as inactive in assay [1], in assay [2], in assay [3], in assay [4], in assay [5] and in assay [6]. For the same compound, the compound was classed as inactive in assay [7], in assay [8] and in assay [9]. For the same compound, the AC50 was 18.5 µM (active) in assay [4] and 79.3 µM (active) in assay [5].
